Bioassay records deposited in PubChem by National Center for Advancing Translational Sciences (NCATS).
LMNA splice mod = changes lamin A minigene splicing in HeLa cells | HeLa LMNA splicing GFP/RFP minigene ratio, 48 h | Potency, µM (top dose mostly 46.1 µM), actives largely listed as inhibitors | 0.01% of 200,000 active; active = well fitted inhibition curve with a large enough effect in the signal ratio, with a control signal flat, not every such curve was filed as active; inconclusive = small, poorly fitted or top-dose-only effect, or effect the other way, or a change in a side signal; the % refers to the signal ratio
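S3 HeLa cells stably expressing lamin A-EGFP splicing minigene plus DsRed2, 600 cells/well, 48 h compound exposure at 37C. Laser-scanning cytometry; analysed as GFP (500-530 nm)/RFP (575-640 nm) total intensity ratio; 0.5% DMSO vehicle.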
PNC inhibitor = blocks assembly of the perinucleolar compartment; AID 2417; 3.1% of 140,000 active; PC3M PTB-GFP, PNC prevalence imaging, 16 h; active compounds read low; activity change (PNC), negative = inhibition, % at 10 µM;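 active = readout at or below -70, meaning at least 70% loss of cells showing the perinucleolar compartment, a nuclear body marking cancer cells; inconclusive = readout between -30 and a set limit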
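Compounds are pinned in duplicate onto adhered PC3M cells stably expressing GFP-tagged PTB and incubated 16 h at 37 C. Cells are then fixed, nuclei stained with Hoechst, and PNC-positive cells counted.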
IMPase inh = cell-permeable inhibitors of inositol monophosphatase (IMPase); P97697; CHO-M1 cells, IP1 accumulation, HTRF TR-FRET ratio; inhibition (IP1 accumulation), % at 46.1 µM; 120,000 tested, under 10 active; AID 901; active = well fitted curve in the direction sought with a large enough effect in the signal ratio, not every such curve was filed as active; inconclusive = small, poorly fitted or top-dose-only effect, or a change in a side signal; inactive = no such curve, though single readings can be large or run the other way; the % refers to the signal ratio;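 also: cells stimulated with carbachol in lithium chloride buffer; higher means more IMPase inhibition seen as more IP1 and lower FRET ratio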
Target sequence (P97697 whole entry, looked up): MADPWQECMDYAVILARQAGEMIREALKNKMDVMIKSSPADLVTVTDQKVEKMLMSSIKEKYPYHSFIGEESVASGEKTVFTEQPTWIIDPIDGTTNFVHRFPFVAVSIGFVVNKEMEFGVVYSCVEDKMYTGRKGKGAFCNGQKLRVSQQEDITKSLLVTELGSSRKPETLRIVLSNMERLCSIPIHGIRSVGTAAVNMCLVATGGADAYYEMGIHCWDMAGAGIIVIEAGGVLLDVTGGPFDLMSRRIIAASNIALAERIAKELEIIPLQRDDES
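Seeded CHO-M1 cells were dosed with compound at up to 46 uM, stimulated with carbachol for 30 min, then lysed in IP-One detection reagents. Higher IP1 lowers the TR-FRET signal.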
Large screens that a line does not name were inactive. Only a selection was taken, and hits are over-represented in it overall.

CCCCCCCCC(=O)Nc1cc(C)ccc1OC	PNC inhibitor -100.0
COCCCNC(=O)c1ccccc1SC	PNC inhibitor -107
CCCN(CCC)C(=O)Cn1c(=O)n(Cc2ccc(C(=O)NCCc3ccc(OC)c(OC)c3)cc2)c(=O)c2ccccc21	none (no result: LMNA splice mod, PNC inhibitor)
c1ccc2c(c1)OCCOCCOc1ccccc1OCCOCCO2	LMNA splice mod inconclusive (no result: IMPase inh)
Cc1ccc(NC(=O)COc2ccc(-c3nn(C)c(=O)c4ccccc34)cc2)c(C)c1	none (no result: LMNA splice mod, PNC inhibitor)
CC(=O)OC1CC2C(C)(C)C(=O)[C@@H]3OC3[C@@]2(C)C2CC[C@]3(C)C(=CC(=O)OC3c3ccoc3)[C@]12C (stereo not given in full)	none (no result: PNC inhibitor, IMPase inh)
COc1ccc(-c2csc(-c3cc4ccccc4oc3=N)n2)cc1	PNC inhibitor -93.2
Cc1cc(C(=O)Nc2nnc(C3CCCCC3)s2)no1	none
Cc1ccc2c3c([nH]c2c1C)-c1nonc1CC3	IMPase inh inconclusive
COc1ccc(C2NC(C(=O)O)Cc3c2[nH]c2ccccc32)cc1OC (stereo not given)	PNC inhibitor -98
Cc1onc(-c2ccccc2)c1C(=O)Nc1nc2c(s1)CCCC2	none
COc1ccc(NC(=O)c2cc(-c3ccccc3)nc3c2c(C)nn3-c2ccccc2)c(OC)c1	LMNA splice mod inconclusive, PNC inhibitor -89.4 (no result: IMPase inh)
Cc1cc(C(=O)Nc2nc3c(s2)CCCC3)no1	PNC inhibitor -107
CCCCn1c(CN2CCN(C(=O)c3ccco3)CC2)nc2c1c(=O)n(C)c(=O)n2C	none
O=C(O)c1ccccc1NS(=O)(=O)c1ccc2c(c1)OCCO2	none (no result: PNC inhibitor, IMPase inh)
CC1(C)CC(=O)N(c2ccccc2)C1(C)O (stereo not given)	PNC inhibitor -86
Cc1ccc(C(=O)c2cn(CC(=O)NC3CCCCC3)c3nc(C)ccc3c2=O)cc1	none (no result: PNC inhibitor, IMPase inh)
O=C(Nc1ccc2c(c1)OCO2)C1(S(=O)(=O)c2ccc(Cl)cc2)CC1	none
Cc1c(Cl)cccc1NC(=O)c1ccc2nc(C(C)C)oc2c1	none (no result: PNC inhibitor, IMPase inh)
Clc1ccc(CSc2ncn[nH]2)cc1	none
Cc1cccc(NC(=O)N2CCC(CN3CCOCC3)CC2)c1C	none (no result: PNC inhibitor, IMPase inh)
CCOC(=O)c1[nH]c(C)c(CCC(=O)O)c1C	PNC inhibitor inconclusive
CCOC(=O)c1ccccc1NC(=O)c1cncc(Br)c1	PNC inhibitor -93, IMPase inh inconclusive
CC(/C=C/c1ccccc1F)=N\NC(=O)c1cccc(F)c1	none (no result: PNC inhibitor, IMPase inh)
Cc1ccc(Nc2c(-c3ccc(N4CCOCC4)cc3)nc3ncccn23)cc1	none
Cc1ccc(C)c(N2CCN(C(=O)Nc3cn(CC(C)C)c(=O)c4ccccc34)CC2)c1	none (no result: PNC inhibitor, IMPase inh)
N#C/C(=C/c1ccc(N2CCCCC2)o1)C(=O)Nc1ccc2ccccc2c1	LMNA splice mod inconclusive, PNC inhibitor -91 (no result: IMPase inh)
C=CCSc1nnc(CNC(=O)c2ccccc2C)n1C(C)C	none (no result: PNC inhibitor, IMPase inh)
CC1=NN(c2ccccc2)C(=O)/C1=C/c1c(O)n(-c2ccc(F)c(Cl)c2)[nH]c1=O	LMNA splice mod inconclusive, PNC inhibitor -116 (no result: IMPase inh)
NC(=O)c1ccc(NCCCN2CCOCC2)c([N+](=O)[O-])c1	none (no result: PNC inhibitor, IMPase inh)
O=C(O)CCCCCN1C(=O)/C(=C/c2ccncc2)SC1=S	PNC inhibitor inconclusive (no result: IMPase inh)
CCOC(=O)C(C(=O)OCC)C1CCS(=O)(=O)C1 (stereo not given)	PNC inhibitor -100
CCCN(CCC)c1ccc(CC(=O)NC(C)Cc2ccccc2)cc1 (stereo not given)	none
O=C(c1cccs1)c1cn(CCOc2ccc(F)cc2)c2ccccc12	none (no result: LMNA splice mod, PNC inhibitor)
Cc1cc(C(=O)Nc2nnc(-c3ccccc3)s2)no1	PNC inhibitor -98
CCc1ccc(/C=N/NC(=O)c2cc(-c3ccncc3)nc3ccccc23)s1	LMNA splice mod inconclusive, PNC inhibitor -110 (no result: IMPase inh)
COC(=O)c1cc(Br)c(=O)n(-c2ccc(F)cc2)c1	none
O=C(/C=N/O)NCc1cccnc1	PNC inhibitor inconclusive
CCOC(=O)c1ccccc1NC(=O)c1cccnc1	PNC inhibitor inconclusive
NC(=O)COC(=O)CCSc1ccc(Cl)cc1	none (no result: PNC inhibitor, IMPase inh)
COc1ccc(/C=C/C(=O)Nc2ccc(Cl)cc2Cl)cc1	none (no result: LMNA splice mod, PNC inhibitor)
CC(C)c1cnc2c(c1SCC(=O)c1ccc(Cl)cc1)c(=O)n(C)c(=O)n2C	none (no result: PNC inhibitor, IMPase inh)
O=C(COC(=O)c1cc(-c2ccccc2)nc2c(Cl)cccc12)c1ccc(F)cc1	none (no result: LMNA splice mod, PNC inhibitor)
COCCOC(=O)c1c(C)nc(SCC(=O)Nc2ccc(OC)cc2)c(C#N)c1-c1ccco1	PNC inhibitor -111
COc1ccccc1CN(Cc1nc2ccccc2c(=O)[nH]1)C(=O)Nc1cccc(C)c1	none
CCCOC(=O)NC1CCS(=O)(=O)C1 (stereo not given)	PNC inhibitor inconclusive
Clc1cccc(Oc2ncccn2)c1	PNC inhibitor -83 (no result: IMPase inh)
CC(=O)c1ccc(NC(=O)c2cccs2)cc1	PNC inhibitor -110.7
CC(=O)C1=C(O)CC(c2ccccc2)CC1=NCCc1c(C)[nH]c2ccc(C)cc12 (stereo not given)	PNC inhibitor -118.9 (no result: IMPase inh)
Cc1cccc(C)c1OCc1nnc(SCC(=O)Nc2ccccc2F)o1	none
O=C(N/N=C/c1cccs1)c1cc(C2CC2)nc2ccccc12	LMNA splice mod inconclusive (no result: IMPase inh)
CCC(=O)Nc1cccc(NC(=O)c2cccc([N+](=O)[O-])c2C)c1	LMNA splice mod inconclusive (no result: IMPase inh)
COc1ccccc1NC(=O)NS(=O)(=O)c1ccc(C)cc1	PNC inhibitor -110
COc1ccc(C)cc1NC(=O)CN(c1ccccc1F)S(C)(=O)=O	none
Cc1ccc(NC(=O)C2CC(=O)N(c3ccc(OC(C)C)cc3)C2)cc1 (stereo not given)	none (no result: LMNA splice mod, PNC inhibitor)
O=C(Nc1ccn(-c2ccccc2)n1)c1ccc(Cl)cc1	LMNA splice mod inconclusive (no result: IMPase inh)
COc1ccc(Cc2nnc3c4cnn(C)c4ncn23)cc1	PNC inhibitor -86
CN1C(=O)CCC1(O)c1ccccc1 (stereo not given)	PNC inhibitor inconclusive
Cc1cc(NC(=O)CN2CCN(C/C=C/c3ccccc3)CC2)c([N+](=O)[O-])cc1C	none (no result: IMPase inh)
Cc1nn(-c2ccc(N3CCCC3)nn2)c(C)c1CCC(=O)N1CCN(c2ccc(F)cc2)CC1	none (no result: PNC inhibitor, IMPase inh)
COC(=O)c1c(C)[nH]c(C(=O)NCc2ccco2)c1C	none (no result: PNC inhibitor, IMPase inh)
COc1ccccc1NC(=O)CN1CCN(CC(=O)Nc2ccc(OCc3ccccc3)cc2)CC1	none
Nc1cc(S(=O)(=O)C(F)(F)F)ccc1C(=O)O	PNC inhibitor -127
COc1ccccc1NC(=O)CN1C(=O)C(C)SC(C)C1=O (stereo not given)	PNC inhibitor -99
Cc1ccc(-c2cc(-c3ccccc3C)[nH]n2)c(O)c1	LMNA splice mod inconclusive
COc1cccc(NC(=O)CCC(=O)N2Cc3ccccc3Oc3ncccc32)c1	none (no result: PNC inhibitor, IMPase inh)
CC(C)c1nc2sc3c(c2c(=O)o1)CCCC3	PNC inhibitor -94.2
